Data: PubChem BioAssay (NCI)
This is part of a sample that, as a whole, favours compounds with a hit. Of some 79,000 tested, about 15% had one in any assay. A number with no mark means an inactive call. The source made the active and inactive calls. Rule as the data show it: active = growth inhibition above about 70%; inactive = the rest.

Key:
[1] = NCI Yeast Anticancer Drug Screen. Data for the rad50 strain (AID 155);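 also: 0% = growth of vehicle-only cultures of the same strain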; conditions: S. cerevisiae rad50 strain growth inhibition, hits give high values; at 50.0 µM unless noted
Summary of the method: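 Inhibition values express reduced yeast growth in compound-treated cultures relative to vehicle-treated controls.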

[2] = NCI Yeast Anticancer Drug Screen. Data for the mec2-1 strain (AID 157); conditions: S. cerevisiae mec2-1 strain, hits give high values; at 50.0 µM unless noted
Summary of the method: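 Strain: mec2-1 (DNA repair/cell cycle alteration). Compound exposure, then growth measured; inhibition expressed relative to vehicle.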

[3] = NCI Yeast Anticancer Drug Screen. Data for the sgs1 mgt1 strain (AID 161);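 also: 0% = growth of cultures given vehicle only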; conditions: S. cerevisiae sgs1 mgt1 strain, hits give high values; at 50.0 µM unless noted
Summary of the method: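 Mutant yeast exposed to compound; growth scored against vehicle-only wells.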

[4] = NCI Yeast Anticancer Drug Screen. Data for the cln2 rad14 strain (AID 165);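 also: 0% = growth equal to vehicle treated cultures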; conditions: S. cerevisiae cln2 rad14 strain, hits give high values; at 50.0 µM unless noted
Summary of the method: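 Compounds are applied to the cln2 rad14 yeast strain, and growth is then compared with that of vehicle-treated cultures to give inhibition.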

[5] = NCI Yeast Anticancer Drug Screen. Data for the bub3 strain (AID 167); conditions: S. cerevisiae bub3 mutant strain, hits give high values; at 50.0 µM unless noted
Summary of the method: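 Steps: expose the mutant yeast strain to compound; grow alongside vehicle-treated cultures; measure growth; express inhibition against the vehicle cultures.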

[6] = NCI Yeast Anticancer Drug Screen. Data for the mlh1 rad18 strain (AID 175); conditions: S. cerevisiae mlh1 rad18 strain growth inhibition, hits give high values; at 50.0 µM unless noted
Summary of the method: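 Read-out is yeast growth inhibition, calculated against vehicle-only controls. The compound was applied to a strain engineered with DNA damage repair alterations.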

Compound: CN=C1CC2c3cc(OC)c(OC)cc3CCN2C2=C1C(=O)CC(C)(C)C2 (stereo unspecified)
- growth inhibition [1]: 17.1%
- growth inhibition [2]: 18.5%
- growth inhibition [3]: 15.1%
- growth inhibition [4]: -19%
- growth inhibition [5]: 36.4%
- growth inhibition [6]: 16.6%

Compound: CC(=O)CC(C)(C)c1cc(-c2ccccc2)on1
- growth inhibition [1]: 20.8%
- growth inhibition [2]: 5.4%
- growth inhibition [3]: -6.25%
- growth inhibition [4]: -61.6%
- growth inhibition [5]: 19.4%
- growth inhibition [6]: 12.8%

Compound: ClC1=C(Cl)C(Cl)(Cl)c2c3c(c4c(c21)C(Cl)(Cl)C(Cl)=C4Cl)C(Cl)(Cl)C(Cl)=C3Cl
- growth inhibition [1]: -0.6%
- growth inhibition [2]: 17.1%
- growth inhibition [3]: 5.15%
- growth inhibition [4]: -53.8%
- growth inhibition [5]: 9.1%
- growth inhibition [6]: 7.45%

Compound: ClN(Cl)c1nc(-c2ccccc2)nc(N(Cl)Cl)n1
- growth inhibition [1]: 18.1%
- growth inhibition [2]: 29.6%
- growth inhibition [3]: 34.9%
- growth inhibition [4]: -38.1%
- growth inhibition [5]: 32.5%
- growth inhibition [6]: 31.5%

Compound: O=C(O)c1cc(Cl)c2ccccc2c1O
- growth inhibition [1]: 46.8%
- growth inhibition [2]: 45.8%
- growth inhibition [3]: 46.8%
- growth inhibition [4]: 31.6%
- growth inhibition [5]: 42.1%
- growth inhibition [6]: 33.1%

Compound: O=S(=O)(CCCl)c1ccc(Br)cc1
- growth inhibition [1]: 51.6%
- growth inhibition [2]: 44.6%
- growth inhibition [3]: 56.7%
- growth inhibition [4]: 18.8%
- growth inhibition [5]: 39.4%
- growth inhibition [6]: 57.5%

Compound: CN1NC(c2ccccc2)=C(C#N)C(=O)CC1c1ccccc1 (stereo unspecified)
- growth inhibition [1]: 6.8%
- growth inhibition [2]: -2.5%
- growth inhibition [3]: 13.1%
- growth inhibition [4]: -1.4%
- growth inhibition [5]: 8.95%
- growth inhibition [6]: 10.2%

Compound: CCOC(=O)c1cc(/C=C/C(C)=C/C(=O)OC)n(C)c1C
- growth inhibition [1]: 74.5% (active)
- growth inhibition [2]: 56%
- growth inhibition [3]: 79.5% (active)
- growth inhibition [4]: 34.5%
- growth inhibition [5]: 80.2% (active)
- growth inhibition [6]: 58.5%

Compound: CCC[C@@H]1C(=O)N=C(N)N1C(=O)OCc1ccccc1
- growth inhibition [1]: 18.6%
- growth inhibition [2]: 8.4%
- growth inhibition [3]: 7.75%
- growth inhibition [4]: 1.8%
- growth inhibition [5]: -5.8%
- growth inhibition [6]: 2.5%

Compound: CC(=O)NNc1nc(C)c(C(=O)/C=C/c2ccc(NC(C)=O)cc2)s1
- growth inhibition [1]: 21.9%
- growth inhibition [2]: 16.1%
- growth inhibition [3]: 0.3%
- growth inhibition [4]: 9.15%
- growth inhibition [5]: 22.2%
- growth inhibition [6]: 31.5%

Compound: Clc1ccc2c(c1)C(=P(c1ccccc1)(c1ccccc1)c1ccccc1)c1cc(Cl)cc(Cl)c1-2
- growth inhibition [1]: 83.7% (active)
- growth inhibition [2]: 52.6%
- growth inhibition [3]: 66.8%
- growth inhibition [4]: 50.6%
- growth inhibition [5]: 39.3%
- growth inhibition [6]: 64.6%

Compound: Clc1nc2n(c1/C=C/c1cccs1)CCS2
- growth inhibition [1]: 28.4%
- growth inhibition [2]: 23.2%
- growth inhibition [3]: 56.4%
- growth inhibition [4]: 13.9%
- growth inhibition [5]: 20.6%
- growth inhibition [6]: 59.5%

Compound: O=C(CC1CCCCC1)OCCOCCO
- growth inhibition [1]: -7.9%
- growth inhibition [2]: -5.7%
- growth inhibition [3]: -27.6%
- growth inhibition [4]: 3.35%
- growth inhibition [5]: -2.85%
- growth inhibition [6]: -3.5%

Compound: CC(=O)Nc1cc(S(=O)(=O)O)cc2cc(S(=O)(=O)O)cc(O)c12
- growth inhibition [1]: -20.9%
- growth inhibition [2]: -13.3%
- growth inhibition [3]: -0.05%
- growth inhibition [4]: 21.8%
- growth inhibition [5]: 15.6%
- growth inhibition [6]: -8.2%

Compound: O=c1cc2ccccc2nn1-c1ccccc1Cl
- growth inhibition [1]: 26.1%
- growth inhibition [2]: 6.4%
- growth inhibition [3]: 37.6%
- growth inhibition [4]: 36.5%
- growth inhibition [5]: 25.3%
- growth inhibition [6]: 34.5%

Compound: COC(=O)CC1C(C)(C)C(=O)C2CC3=C4CC(=O)OC(c5ccoc5)C4(C)CCC3C1(C)C2=O (stereo unspecified)
- growth inhibition [1]: 1.3%
- growth inhibition [2]: 2.4%
- growth inhibition [3]: -20.1%
- growth inhibition [4]: -8.3%
- growth inhibition [5]: -31.9%
- growth inhibition [6]: 16.8%

Compound: C1=C(N2CCCC2)C(=[N+]2CCCC2)C(N2CCCC2)=C1
- growth inhibition [1]: 3.65%
- growth inhibition [2]: -2.45%
- growth inhibition [3]: 5.55%
- growth inhibition [4]: -7.25%
- growth inhibition [5]: 1.5%
- growth inhibition [6]: 9.15%

Compound: C=CCCn1nc(-c2ccccc2)oc1=O
- growth inhibition [1]: -8.35%
- growth inhibition [2]: -28.5%
- growth inhibition [3]: -19.2%
- growth inhibition [4]: -2.75%
- growth inhibition [5]: -26.9%
- growth inhibition [6]: 6.1%

Compound: O=C1c2ccccc2CCC1c1ccccc1 (stereo unspecified)
- growth inhibition [1]: -1.65%
- growth inhibition [2]: -0.7%
- growth inhibition [3]: -5.2%
- growth inhibition [4]: -1.05%
- growth inhibition [5]: -10.7%
- growth inhibition [6]: -23.4%

Compound: CCCCCCCc1nc(CCCCCCC)nc(CCCCCCC)n1
- growth inhibition [1]: 1.05%
- growth inhibition [2]: 12.9%
- growth inhibition [3]: 6%
- growth inhibition [4]: -15.1%
- growth inhibition [5]: 19.8%
- growth inhibition [6]: 12.6%

Compound: Cc1ccc(S(=O)(=O)N(C)CCCC#N)cc1
- growth inhibition [1]: -11.4%
- growth inhibition [2]: -16.3%
- growth inhibition [3]: 6.2%
- growth inhibition [4]: -3.1%
- growth inhibition [5]: -6.6%
- growth inhibition [6]: -19.6%

Compound: CN1CCC/C1=N\C(=Nc1ccccc1)N1CCCC1
- growth inhibition [1]: 7.95%
- growth inhibition [2]: -1.8%
- growth inhibition [3]: -6.05%
- growth inhibition [4]: 12.5%
- growth inhibition [5]: -4.35%
- growth inhibition [6]: -9.15%

Compound: CCCCC(CCCC)C(=O)O
- growth inhibition [1]: -22.3%
- growth inhibition [2]: -9.65%
- growth inhibition [3]: -9.85%
- growth inhibition [4]: 50%
- growth inhibition [5]: 10.9%
- growth inhibition [6]: -9.3%

Compound: CN(C)c1ccc(N=C(C#N)C(=O)c2ccccc2)cc1
- growth inhibition [1]: -4.3%
- growth inhibition [2]: 17.6%
- growth inhibition [3]: -6.7%
- growth inhibition [4]: -21.6%
- growth inhibition [5]: -15%
- growth inhibition [6]: -12.2%

Compound: O=[N+]([O-])c1cc(F)ccc1S(=O)(=O)c1ccccc1
- growth inhibition [1]: 31.6%
- growth inhibition [2]: -40.5%
- growth inhibition [3]: 7.8%
- growth inhibition [4]: 1.85%
- growth inhibition [5]: -23.2%
- growth inhibition [6]: 0.65%

Compound: CN(C)C(CCC(=O)NC(C)(C)C)CC(=O)NC(C)(C)C (stereo unspecified)
- growth inhibition [1]: 0.2%
- growth inhibition [2]: 5%
- growth inhibition [3]: 11.7%
- growth inhibition [4]: -2.35%
- growth inhibition [5]: 6.95%
- growth inhibition [6]: -8.65%

Compound: Cc1cccc(C(=O)OCC2CCCO2)c1 (stereo unspecified)
- growth inhibition [1]: -0.2%
- growth inhibition [2]: 11.7%
- growth inhibition [3]: 8.15%
- growth inhibition [4]: -22.6%
- growth inhibition [5]: 8.8%
- growth inhibition [6]: -3.4%

Compound: OC1c2ccccc2C2c3ccccc3C1C2Cl (stereo unspecified)
- growth inhibition [1]: 43.8%
- growth inhibition [2]: 5.9%
- growth inhibition [3]: 25.8%
- growth inhibition [4]: 35.3%
- growth inhibition [5]: -5.7%
- growth inhibition [6]: 39.8%

Compound: CO/C(=N\N=C\c1ccc(C(F)(F)F)cc1)c1ccncc1
- growth inhibition [1]: 54.5%
- growth inhibition [2]: 18.9%
- growth inhibition [3]: 35.3%
- growth inhibition [4]: 22.4%
- growth inhibition [5]: 30.9%
- growth inhibition [6]: 15.3%

Compound: COC(=O)[C@H]1C2CC[C@@H]3C45C[C@@H](c6ccoc6)O[C@@H]4O[C@@H](O2)C31CCC5C (stereo partly specified)
- growth inhibition [1]: 14.5%
- growth inhibition [2]: -18.4%
- growth inhibition [3]: 6.35%
- growth inhibition [4]: 5%
- growth inhibition [5]: -30.1%
- growth inhibition [6]: 14.9%

Compound: COC1=CC2CC(C#N)C2(OC)C=C1 (stereo unspecified)
- growth inhibition [1]: -10.8%
- growth inhibition [2]: 5.75%
- growth inhibition [3]: -4.7%
- growth inhibition [4]: -18.2%
- growth inhibition [5]: -17.4%
- growth inhibition [6]: 1.8%

Compound: O=C(c1ccc(Cl)cc1)N1CCC(CCCc2ccccc2)CC1
- growth inhibition [1]: -2.2%
- growth inhibition [2]: 3.45%
- growth inhibition [3]: -4.3%
- growth inhibition [4]: 5.05%
- growth inhibition [5]: 12.8%
- growth inhibition [6]: -3.2%

Compound: CC(C)(C)CC(=O)NC1CCCCC1
- growth inhibition [1]: -6.55%
- growth inhibition [2]: -5.8%
- growth inhibition [3]: 12.2%
- growth inhibition [4]: -23.1%
- growth inhibition [5]: 3.4%
- growth inhibition [6]: 13.7%

Compound: Clc1cccc(/C=N\N=C\c2cccc(Cl)c2)c1
- growth inhibition [1]: -4.6%
- growth inhibition [2]: -7.75%
- growth inhibition [3]: 6.3%
- growth inhibition [4]: -8.75%
- growth inhibition [5]: -1.95%
- growth inhibition [6]: 5.45%

Compound: CCN(CC)c1ccc2cc(-c3csc(-c4ccc(N(C)C)cc4)n3)c(=O)oc2c1
- growth inhibition [1]: 26.5%
- growth inhibition [2]: 12.7%
- growth inhibition [3]: -5.25%
- growth inhibition [4]: 16.9%
- growth inhibition [5]: -13.1%
- growth inhibition [6]: -20.3%

Compound: CC(=O)c1cccc(OC(=O)Nc2ccccc2)c1
- growth inhibition [1]: 6.45%
- growth inhibition [2]: -10.2%
- growth inhibition [3]: 2.5%
- growth inhibition [4]: 4.3%
- growth inhibition [5]: -1.45%
- growth inhibition [6]: 22.4%

Compound: COC1OC(CI)C(O)C(O)C1O (stereo unspecified)
- growth inhibition [1]: -6.05%
- growth inhibition [2]: 2.4%
- growth inhibition [3]: -4.45%
- growth inhibition [4]: -24.2%
- growth inhibition [5]: 37.8%
- growth inhibition [6]: -16.7%

Compound: O=S(=O)(O)c1cc(O)c(S(=O)(=O)O)cc1O
- growth inhibition [1]: -12.2%
- growth inhibition [2]: 13.9%
- growth inhibition [3]: 1.7%
- growth inhibition [4]: -3.6%
- growth inhibition [5]: 1.4%
- growth inhibition [6]: -8.6%

Compound: O=C(Nc1ccc2c(c1)Cc1ccccc1-2)c1cccc2ccccc12
- growth inhibition [1]: -4.05%
- growth inhibition [2]: -20.8%
- growth inhibition [3]: 0.4%
- growth inhibition [4]: -47%
- growth inhibition [5]: 12.2%
- growth inhibition [6]: -5.2%

Compound: CCN(CC)CCC1CCCCN1CC(=O)N1c2ccccc2NC(=O)c2ccccc21 (stereo unspecified)
- growth inhibition [1]: -2.9%
- growth inhibition [2]: 2%
- growth inhibition [3]: 8.9%
- growth inhibition [4]: 8.2%
- growth inhibition [5]: -0.9%
- growth inhibition [6]: 0.25%

Compound: O=C1N=C2Sc3ccc4ccccc4c3N2C1=O
- growth inhibition [1]: 21.2%
- growth inhibition [2]: 2.55%
- growth inhibition [3]: 24.1%
- growth inhibition [4]: 20.4%
- growth inhibition [5]: 5.5%
- growth inhibition [6]: 11.2%
